Results reported in PubChem BioAssay (Tox21).
Values without a mark were called inactive. Where a call stands in place of a potency, no number is given. Calls of active or inactive are those of the source. Calls follow the shape of the full dose curve. Bridge positions count the residues as written; N and C are the ends. Square brackets hold non-standard residues; d marks the D form. Peptide text beside a SMILES is read from it. hArg = N=C(N)NCCCC[C@H](N)C(=O)O; Mpa = O=C(O)CCS

target: Gonadotropin-releasing hormone receptor (Homo sapiens) (UniProt P30968); assay: Human gonadotropin-releasing hormone receptor (GnRHR) small molecule agonists, calcium flux assay in GnRHR-HEK293 cells (AID 1920063); settings: calcium flux fluorescence, agonist mode; series mostly up to 57.6 µM; also: nearly all actives have a fitted effect of over 35% in size
From the text: National Center for Advancing Translational Sciences [NCATS]
Division of Preclinical Innovation [DPI]
U.S. Environmental Protection Agency [EPA]
National Institutes of Environmental Health Sciences [NIEHS]
National Toxicology Program [NTP]
U.S. Food and Drug Administration [FDA]
Gonadotropin-releasing hormone receptor (GnRHR) is a G-protein-coupled receptor (GPCR) and acts (through phospholipase C) to increase intracellular inositol trisphosphate and then release intracellular calcium stores. Cell-based GnRHR-Hek293 calcium influx assay is using HEK293 cells that have been genetically engineered to express the human GnRHR, which activity can be measured by calcium signaling. A compound/drug can activate (agonist) GnRHR that can be monitored by levels of intracellular calcium.
GnRHR-HEK293 cells developed by Codex Corp contain human GnRHR reporter gene, which was stably integrated into HEK 293 cells. The compound activation can be detected by fluorescence intensity via calcium flux assay. This cell line has been used to screen the Tox21 10K compound library to identify GnRHR agonists.
GnRHR-Hek293 cells were dispensed at 1500cells/4uL/well in 1536-well black wall/clear bottom plates using a multidrop dispenser. After the assay plates were incubated at a 37 C/5% CO2 incubator for 18 hours, 4 uL of Calcium Dye Solution was added to each well. The plates were incubated at 37 C for 1 hour. For agonist mode, 23 nL of compounds dissolved in DMSO, positive controls or DMSO only was transferred to the assay plate by a pin tool station. The fluorescence intensity in the plates was measured using FDSS 7000EX kinetic plate reader with a filter set of Ex/Em=480/540 for 3 min at 1 sec intervals. Each test compound was measured at 15 concentrations and in triplicates.
Potency is read from the fitted curve at half-maximal effect.

Chain of Gonadotropin-releasing hormone receptor (Homo sapiens) (P30968 whole entry, looked up): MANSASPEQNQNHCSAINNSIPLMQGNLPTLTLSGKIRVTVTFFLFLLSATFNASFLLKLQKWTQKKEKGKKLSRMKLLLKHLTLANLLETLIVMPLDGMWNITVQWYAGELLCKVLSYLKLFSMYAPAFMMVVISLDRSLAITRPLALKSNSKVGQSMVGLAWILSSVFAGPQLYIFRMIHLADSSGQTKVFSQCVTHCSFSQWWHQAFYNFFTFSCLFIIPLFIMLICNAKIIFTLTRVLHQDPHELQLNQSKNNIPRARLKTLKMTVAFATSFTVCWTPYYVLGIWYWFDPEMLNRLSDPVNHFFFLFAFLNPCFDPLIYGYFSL

Row | SMILES | Potency | activity change
1 | CC(C)=CC=O | inactive | –
2 | O=S(=O)(O)c1cc(O)ccc1O | inactive | –
3 | CCCCCCCCS(=O)C(C)Cc1ccc2c(c1)OCO2 (stereo not given) | inactive | –
4 | C=CC(C)(CCC=C(C)C)OC(=O)CC(C)C (stereo not given) | inactive | –
5 | Oc1cccc2c(O)cccc12 | inactive | –
6 | CCCCCCCC#N | inactive | –
7 | CCCCCCCCCCCCCCCS(=O)(=O)Oc1ccccc1 | inactive | –
8 | O=C1OC(=O)c2cc(-c3ccc4c(c3)C(=O)OC4=O)ccc21 | inactive | –
9 | NC(=O)N(O)[C@@H]1COc2cc(OCc3ccccc3)ccc21 | inactive | –
10 | NCCCC(O)(P(=O)(O)O)P(=O)(O)O | inactive | –
11 | CCn1nc(C(=O)O)c(=O)c2cc3c(cc21)OCO3 | inactive | –
12 | C=CCOC(=O)c1ccc(C(=O)OCC=C)c(C(=O)OCC=C)c1 | inactive | –
13 | O=C(NO)C1(NS(=O)(=O)c2ccc(Oc3ccc(F)cc3)cc2)CCOCC1 | inactive | –
14 | O=C(O)CCc1nc2ccccc2[nH]1 | inactive | –
15 | O=P(O)(O)OP(=O)(O)O | inactive | –
16 | CCC1(c2cnc[nH]2)Cc2ccccc2C1 | inactive | –
17 | Cc1ccc(N/N=c2\c(=O)cc/c(=N\Nc3ccc(S(=O)(=O)O)cc3)c2=O)c(C)c1 | inactive | –
18 | CCC(C)COC(C)=O (stereo not given) | inactive | –
19 | NC(=O)[C@@H]1CSSCCC(=O)N[C@@H](CCCCN=C(N)N)C(=O)NCC(=O)N[C@@H](CC(=O)O)C(=O)N[C@@H](Cc2c[nH]c3ccccc23)C(=O)N2CCC[C@H]2C(=O)N1 ([Mpa][hArg]GDWPC-NH2; disulfide 1-7) | inactive | –
20 | CCN(CC)CC | inactive | –

Row | SMILES | Potency | activity change
21 | N/C(=N\N=C\c1ccc(Cl)cc1)N/N=C/c1ccc(Cl)cc1 | inactive | –
22 | COc1ccc2cc(CCC(C)=O)ccc2c1 | inactive | –
23 | COc1nccnc1NS(=O)(=O)c1ccc(N)cc1 | inactive | –
24 | CSc1c(Cl)c(Cl)c(Cl)c(Cl)c1Cl | inactive | –
25 | COc1cc(Nc2c(C#N)cnc3cc(OCCCN4CCN(C)CC4)c(OC)cc23)c(Cl)cc1Cl | inactive | –
26 | CCCCN1C(=O)[C@@H]([C@H](O)C2CCCCC2)NC(=O)C12CCN(Cc1ccc(Oc3ccc(C(=O)O)cc3)cc1)CC2 | inactive | –
27 | CCO[Si](CC(C)C)(OCC)OCC | inactive | –
28 | CCN(CC)c1ccc2c(c1)Oc1cc(N(CC)CC)ccc1C21OC(=O)c2ccccc21 | 19 µM (active) | –
29 | Nc1ccc(O)c(N)c1 | inactive | –
30 | COc1ccc(/C=N/NC(=O)c2ccncc2)cc1OC | inactive | –
31 | O=C(Cl)c1cccc([N+](=O)[O-])c1 | inactive | –
32 | N[C@@H](Cc1ccc(O)cc1)C(=O)O | – | -0.862% [at 5.22 µM, stronger effect = higher value]
33 | CCCCCCCCCCCCCCC[C@H](O)[C@@H](N)CO | inactive | –
34 | COc1cc2nc(N3CCN(C(=O)C4COc5ccccc5O4)CC3)nc(N)c2cc1OC (stereo not given) | inactive | –
35 | NCCCCCCNCCCCCCN | inactive | –
36 | CCOC(=O)C(F)(F)F | inactive | –
37 | CN1CCN(C(=O)C2CCCCC2)CC1 | inactive | –
38 | CCC/C=C(\C=O)CC | inactive | –
39 | CCn1ccc(NS(=O)(=O)c2ccc(N)cc2)nc1=O | inactive | –
40 | CCCN(C1CCN(C(=O)C2CCNCC2)CC1)[C@@H]1CCc2ccc(OC)cc2C1 | inactive | –
